Source: PubChem BioAssay (National Center for Advancing Translational Sciences (NCATS))
Pf growth 48h: inhibits P. falciparum growth in the first generation, 48 h; P. falciparum luciferase growth in erythrocytes, 48 h; Potency, µM (series often up to 28.7 µM), for the others: top-dose activity change, negative = inhibition, most hits filed as inhibitors; 310,000 compounds, 5.9% hits; also: % is scaled to controls: 0 for no effect and ±100 for the full control effect
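Parasite viability was followed by luminescence of a genomically integrated firefly luciferase. Cultures held 0.1% parasitemia at 2% hematocrit (final), incubated under 5% CO2 at 37 C.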
AMA1 RON2 block: disrupts binding of P. falciparum AMA1 to RON2 | Potency, µM (titrated, usually from 58.2 µM), for the others: at the top dose activity change, negative = inhibition, hits mostly inhibitors | AlphaScreen AMA1-biotinylated RON2 peptide binding | 360,000 compounds, 0.2% hits;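 also: 0% = vehicle wells and -100% = peptide control; nearly all actives have a fitted effect of over 45% in size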
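AMA1 (3D7) with his tag at 25 nM final met compounds first, then biotinylated RON2 peptide at 25 nM; detection used donor plus acceptor beads, 10 µg/mL apiece, read by AlphaScreen after 30 min at room temperature.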
Pf growth 96h: P. falciparum growth inhibition at 96 hours; P. falciparum luciferase reporter growth, 96 h; Potency, µM (series often up to 28.7 µM), inactives show at the highest dose activity change, negative = inhibition, hits mostly inhibitors; 320,000 compounds, 6.9% hits; also: % is scaled to controls: 0 for no effect and ±100 for the full control effect
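Cell-based qHTS: luciferase-tagged P. falciparum in erythrocytes (2% hematocrit, 0.05% parasitemia final) incubated with compounds for 96 hours, 37 C, 5% CO2; luciferase detection reagent then added and luminescence measured.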
NS1 inh: blocks influenza NS1 protein function; Potency, µM (titrated, usually from 46.1 µM), for inactives: at the highest dose activity, positive = more growth; 270,000 compounds, 0.4% hits; calls by dose curve; also: actives are rising curves; nearly all actives have a fitted effect of over 50% in size
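S. cerevisiae expressing influenza A NS1, grown in glucose, washed, then diluted 1:100 into pH 6.0 -URA galactose medium with 23 nl compound. Growth recovery read as OD600; NS1-free strain serves as control.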
Sm TGR inh: blocks Schistosoma mansoni thioredoxin glutathione reductase. Q962Y6. purified TGR, DTNB reduction, TNB absorbance 405 nm. Potency, µM (highest dose often 114 µM), inactives show at the top dose activity change, negative = inhibition, actives largely listed as inhibitors. 360,000 compounds, 3% hits. AID 485364; also: % is scaled to controls: 0 for no effect and ±100 for the full control effect; nearly all actives have a fitted effect of over 60% in size
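Kinetic colorimetric format: TGR-catalysed, NADPH-driven DTNB reduction monitored via TNB absorbance. Enzyme dispensed at 20 nM; compound exposure 15 min at room temperature before reaction start.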
* hit, by the source's call; ? = inconclusive; . = no result shown; [ ] = dose if it differs, or a comment. A selection: hits, their analogues and other compounds. The true share with any hit is near 11%. Unless noted, calls follow the shape of the dose curve; as a rule, active = well fitted curve in the direction sought with a large enough effect; inconclusive = small, poorly fitted or top-dose-only effect, or another doubt; inactive = no such curve, though single readings can be large; an effect the other way counts as inactive or inconclusive. Potency is read from the fitted curve at half-maximal effect.

SMILES	Pf growth 48h	AMA1 RON2 block	Pf growth 96h	NS1 inh	Sm TGR inh
CCC(=O)Nc1cccc(C2=NOC3(C2)C[C@H](C(N)=O)N(C(=O)c2ccc(Cl)cc2)C3)c1 (stereo not given in full)	?	11%	-15%	-8%	-14%
Oc1ccc(Cl)cc1CNCc1ccc(C(F)(F)F)cc1	1.2µM*	57%	5.9µM*	.	0%
CCOC(=O)NN=C1CCC(c2ccccc2)CC1 (stereo not given)	21%	17%	?	10%	7%
Cc1cccc(N2C(=O)C3CCCN3C2=S)c1C (stereo not given)	13µM*	-21%	?	.	1%
Fc1ccccc1Cc1noc(CN2CCCC(CN3CCOCC3)C2)n1 (stereo not given)	-1%	1%	?	-3%	0%
CN1CCN(c2ccncc2S(=O)(=O)N2CCCCC2)CC1	-37%	4%	?	?	-7%
Cc1cc(-c2nnc(SCC(=O)Nc3nccs3)o2)no1	?	-17%	14%	?	-7%
CCC(=O)N1CCc2cc(S(=O)(=O)CCC(=O)O)ccc21	14%	5%	7.4µM*	6%	8%
O=C(N/N=C/c1ccccc1)c1ccc(N2CCOCC2)c([N+](=O)[O-])c1	-11%	9%	3%	?	1%
O=C(NC1CCCCCC1)c1ccc(CN2CCOCC2)cc1	54%	-1%	10µM*	-12%	8%
CCOC(=O)N1CCC(NC(=O)CSCc2nc(-c3ccc(OCC)cc3)oc2C)CC1	12µM*	13%	-2%	-24%	-35%
COCCOn1c(SCCOC)nc2ccccc2c1=O	24%	-22%	15%	0%	-2%
COCCNC(=O)CN1C(=O)c2cccc3cccc1c23	3%	8%	?	?	8%
COc1ccccc1C(C)Nc1ccc(S(=O)(=O)N2CCN(C)CC2)cc1[N+](=O)[O-] (stereo not given)	12µM*	?	17µM*	.	0%
Cc1cc(C)c2oc(C(=O)N(Cc3ccccc3)c3ccccn3)cc(=O)c2c1	12µM*	-4%	?	2%	12%
Cc1ccccc1S(=O)(=O)Cc1ccc(C(=O)NCCN(Cc2ccccc2)C(C)C)o1	5.2µM*	-5%	-9%	1%	-34%
CCc1cnc2c(c1SC(C(C)=O)C(=O)N(C)C)c(=O)n(C)c(=O)n2C (stereo not given)	.	.	.	.	-12%
Cc1ccccc1C(=O)NC(=S)NCc1cccnc1	6%	17%	1%	1%	-25%
CCCCc1n[nH]c2c1/C(=N/OCC)CC(C)(C)C2	2%	-15%	0%	5%	-7%
CCCC1(C(=O)OC)NC(c2ccc(OC)c(OC)c2)C2C(=O)N(c3ccc4c(c3)OCO4)C(=O)C21 (stereo not given)	.	5%	80%	-2%	-2%
COc1ccc(N(CC(=O)NCc2ccco2)S(C)(=O)=O)cc1Cl	4%	-6%	-17%	5%	79µM*
Cc1cc2oc(C(=O)N(Cc3ccc(N(C)C)cc3)CC3CCCO3)c(C)c2cc1Cl (stereo not given)	.	.	.	.	4%
CCC(=O)N1CCc2cc(S(=O)(=O)CCC(=O)NC3CCCCC3)ccc21	-7%	0%	2.6µM*	5%	8%
COc1ccc(-c2nc3ccccc3c(C(=O)Nc3ccc(S(=O)(=O)Nc4cc(C)on4)cc3)c2C)cc1	10µM*	-2%	?	?	-11%
CCOc1cc(NC(=O)C2CC2)c(OCC)cc1NC(=O)c1ccccc1OCC	5.9µM*	-21%	-20%	-1%	-1%
SMILES	Pf growth 48h	AMA1 RON2 block	Pf growth 96h	NS1 inh	Sm TGR inh
COc1ccc(-c2nc(CS(=O)CC(=O)NC3CCCCC3)c(C)o2)cc1OC (stereo not given)	?	-4%	?	4%	35µM*
Cc1ccc(C)c(S(=O)(=O)N2CCN(C(=O)CCc3nc4ccccc4c(=O)[nH]3)CC2)c1	?	-3%	10µM*	.	-7%
CCN1CCCC1CNC(=O)CCNC(=O)c1cc(OC)c(OC)c(OC)c1 (stereo not given)	-21%	0%	2.6µM*	-4%	6%
Cc1cc(C)cc(-n2ncc3c2CCCC3NC(=O)CN2CCCC2=O)c1 (stereo not given)	1%	2%	?	-5%	2%
Cn1cc(C(=O)NCCc2ccccc2)c(=O)c2cc(S(=O)(=O)N3CCOCC3)ccc21	.	-3%	.	-18%	.
COc1ccc(C)cc1-n1c(SCC(=O)NCc2ccco2)nc2c([nH]c3ccccc32)c1=O	.	.	.	.	-6%
O=C(CN1C(=O)C2C3CC(C(Br)C3Br)C2C1=O)Nc1ccc(C(=O)O)cc1 (stereo not given)	2%	0%	21%	3%	1%
Oc1ccc(Cl)cc1Cc1cc(Cl)ccc1O	?	3%	?	-37%	-4%
CCC1Cc2[nH]c(=S)[nH]c(=O)c2C(c2ccc(Cl)cc2)O1 (stereo not given)	.	114%	.	.	.
CC(C)OC(=O)CSc1nnc(-c2cnccn2)n1-c1ccc(Cl)cc1	?	1%	15µM*	-94%	4%
CC(C)CN(C)C(=O)CCc1nnc(Cc2cccc(C(F)(F)F)c2)o1	39%	-14%	-5%	-1%	0%
Cc1cc(NC(=O)Cn2c(=O)c3c(ncn3CC(C)C)n(Cc3ccccc3)c2=O)no1	8.3µM*	3%	4.7µM*	-3%	0%
CCOC(=O)C1=NN(c2ccc(C)cc2)CC1C(=O)OC (stereo not given)	12%	47%	5.9µM*	6%	-4%
O=c1c2c3c(sc2n2cnnc2n1-c1ccccc1)N(Cc1ccccc1)CCC3	?	-19%	4.1µM*	1%	25µM*
O=C(CCl)N1CCN(S(=O)(=O)c2ccc3ccccc3c2)CC1	?	-14%	?	-2%	5.6µM*
O=C(CCl)Nc1nccs1	?	-3%	?	-1%	3.2µM*
CCc1ccc(C(=O)c2cn(CC(=O)Nc3cc(OC)ccc3OC)c3ccc(Cl)cc3c2=O)cc1	.	.	.	.	-5%
Cc1ccc(NC(=O)c2ccc(Cl)cc2Cl)c(C(=O)c2ccccc2)c1	.	.	.	.	10%
CCOc1ccc(/C=N/OCC(=O)NC(c2ccccc2)c2ccccc2)cc1	7.4µM*	-3%	9.3µM*	-2%	7%
O=C(Cn1nnc2ccccc21)Nc1ccccc1[N+](=O)[O-]	-15%	40%	44%	5%	0%
O=C(NCC1CCCO1)c1ccc2c(=O)n(Cc3cccc(Br)c3)c(=S)[nH]c2c1 (stereo not given)	?	25%	6%	.	-12%
Cn1c(-c2ccccc2)cnc1NCc1cc(Cl)ccc1O	12µM*	-29%	-17%	-20%	-20%
